According to article PMC5540273 (PLoS ONE, 2017):
Where two headings read alike, the source gives them in different places.

Legend:
[1] = test system: TAOK1; settings: concentration: 1 μM, replicates: in singlicate; n = 1
[2] = test system: TAOK2; settings: concentration: 1 μM, replicates: in singlicate; n = 1
[3] = test system: TAOK3; settings: concentration: 1 μM, replicates: in singlicate; n = 1
[4] = test system: TBK1; settings: concentration: 1 μM, replicates: in singlicate; n = 1
[5] = test system: TEC; settings: concentration: 1 μM, replicates: in singlicate; n = 1
[6] = test system: TESK1; settings: concentration: 1 μM, replicates: in singlicate; n = 1
[7] = test system: TGFBR1; settings: n = 1
[8] = test system: TGFBR2; settings: concentration: 1 μM, replicates: in singlicate; n = 1
[9] = test system: TIE1; settings: concentration: 1 μM, replicates: in singlicate; n = 1
[10] = test system: T1, TIE2; settings: concentration: 1 μM, replicates: in singlicate; n = 1
T1 construct: gene TEK

[11] = concentration: 1 μM, replicates: in singlicate
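Also: KINOMEscan kinase panel screen.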

Compound | %Inh [1] | %Inh [2] | %Inh [3] | %Inh [4] | %Inh [5] | %Inh [6] | %Inh [7, 11] | %Inh [8] | %Inh [9] | %Inh [10] | %Inh ([7]; 1 µM)
Nc1ncnc2occ(-c3ccc4c(c3)CCN4C(=O)Cc3cc(F)ccc3F)c12 [GSK2645446] | 0% | 6% | 0% | 10% | 0% | 0% | 0% | 0% | 45% | 0% | –
O=c1cc(N2CCOCC2)nc2n(Cc3cccc(Cl)c3Cl)c3ccccc3n12 [GSK2299009] | 0% | 0% | 0% | 22% | 20% | 17% | 0% | 0% | 24% | 5% | –
Cc1nccc(-c2c(-c3ccc(F)cc3)ncn2CCCN2CCOCC2)n1.Cl [SB-282975] | 4% | 12% | 0% | 16% | 15% | 37% | 1% | 0% | 0% | 99.9% | –
Cc1ccc(NC(=O)Nc2ccccc2)cc1-c1ccc(C(=O)Nc2ccncc2)cc1 [GSK1398471] | 0% | 0% | 0% | 17% | 0% | 2% | 0% | 0% | 0% | 0% | –
CS(=O)(=O)Cc1ccc(Nc2nccc(-c3c(-c4cccc(NC(=O)C5CCCCC5)c4)nn4ncccc34)n2)cc1 [GSK350559] | 11% | 0% | 0% | 29% | 29% | 10% | 0% | 0% | 3% | 0% | –
Fc1ccc(-c2nc3n(c2-c2ccncc2)CCS3)cc1 [GI98581] | 0% | 0% | 0% | 5% | 1% | 23% | 26% | 8% | 19% | 0% | –
COc1ccc(CSc2nnc(-c3ccc4ncsc4c3)o2)cc1C(F)(F)F | 31% | 9% | 0% | 13% | 0% | 3% | 5% | 19% | 0% | 19% | –
CNc1nc(-c2ccc3c(N)n[nH]c3c2)cc(N2C[C@@H](C(=O)Nc3ccccc3)CC[C@H]2C)n1 [GSK2298859] | 0% | 0% | 0% | 14% | 4% | 24% | 12% | 0% | 0% | 0% | –
O=C(Nc1n[nH]c2nc(-c3cccs3)c(Br)cc12)C1CCCC1 [SB-743341] | 0% | 0% | 0% | 0% | 0% | 25% | 19% | 7% | 33% | 15% | –
COc1ccc(Nc2nccc(N3CCC(NC(=O)C(C)c4ccc(Cl)cc4)CC3)n2)cc1 (stereo not shown) [GSK1379812] | 0% | 0% | 0% | 21% | 0% | 0% | 3% | 0% | 0% | 0% | –
Cn1cnc2c(N)ncnc21 [SKF-97623] | 0% | 0% | 0% | 0% | 0% | 0% | 9% | 2% | 0% | 0% | –
CNc1nc(-c2ccc3c(N)n[nH]c3c2)cc(N2C[C@@H](C(=O)NC3CCCCC3)OC[C@H]2C)n1 [GSK2375584] | 0% | 1% | 0% | 28% | 12% | 11% | 20% | 0% | 2% | 0% | –
COc1cc2ncnc(Nc3cccc(Br)c3)c2cc1OC.Cl [GI230329] | 0% | 0% | 0% | 7% | 0% | 31% | 1% | 0% | 0% | 0% | –
Cn1cncc1C(=O)NC1CCN(c2ccnc(Nc3ccc(F)cc3)n2)C1 (stereo not shown) [GSK1379717] | 0% | 0% | 0% | 9% | 4% | 98.9% | 26% | 0% | 0% | 0% | –
COc1ccc(CSc2nnc(-c3ccc4nccn4c3)o2)cc1C(F)(F)F | 22% | 13% | 0% | 10% | 21% | 12% | 14% | 12% | 22% | 0% | –
FC(F)(F)c1ccccc1-c1cc(-c2c[nH]nc2-c2ccccn2)ccn1 [GW679396] | 0% | 0% | 0% | 18% | 1% | 14% | – | 10% | 0% | 7% | 0%
CC(C)c1cc(-c2ccc3c(N)n[nH]c3c2)nc(N)n1 [GSK2250882] | 0% | 0% | 0% | 13% | 0% | 35% | 0% | 0% | 0% | 0% | –
CSc1ccc(-c2nc3n(c2-c2ccncc2)CCC3)cc1 [SKF-105561] | 0% | 14% | 9% | 0% | 11% | 8% | 15% | 13% | 0% | 0% | –
CCc1ccc(-c2ccc3c(c2)-c2n[nH]cc2S(=O)(=O)N3C)cc1 | 0% | 27% | 0% | 0% | 0% | 15% | 0% | 0% | 0% | 20% | –

Compound | %Inh [1] | %Inh [2] | %Inh [3] | %Inh [4] | %Inh [5] | %Inh [6] | %Inh [7, 11] | %Inh [8] | %Inh [9] | %Inh [10] | %Inh ([7]; 1 µM)
Fc1ccc(-c2nc[nH]c2-c2ccncc2)cc1 [SB-217360] | 0% | 40% | 7% | 48% | 0% | 0% | 37% | 53% | 0% | 3% | –
O=c1cc(N2CCOCC2)nc2n(Cc3ccccc3F)ccn12 [GSK2297428] | 0% | 0% | 0% | 15% | 0% | 3% | 0% | 0% | 0% | 0% | –
Nc1nccc(-c2c(-c3ccc(F)cc3)ncn2C2CCN(Cc3ccccc3)CC2)n1 [SB-219980] | 31% | 0% | 10% | 0% | 0% | 0% | 7% | 12% | 1% | 0% | –
NS(=O)(=O)c1cccc(N/C=C2\C(=O)Nc3ccc(S(=O)(=O)Cc4c(Cl)cccc4Cl)cc32)c1 [GSK398099] | 0% | 2% | 10% | 37% | 6% | 9% | 0% | 0% | 0% | 0% | –
CNC(=O)c1ccc(C)c(-n2c(C)cc(OCc3ccc(F)cc3F)c(Br)c2=O)c1 | 0% | 0% | 0% | 0% | 1% | 13% | 0% | 0% | 1% | 0% | –
COC(=O)c1cccc(NC(=O)NC2CCN(c3ccnc(Nc4ccc(F)cc4)n3)C2)c1 (stereo not shown) [GSK1379725] | 0% | 0% | 0% | 0% | 0% | 15% | 0% | 0% | 0% | 0% | –
CN1c2ccc(-c3ccc(C(N)=O)cc3)cc2-c2[nH]ncc2S1(=O)=O | 0% | 28% | 0% | 0% | 0% | 19% | 13% | 11% | 0% | 0% | –
CCn1c(-c2c(N)noc2C)nc2cnccc21 [SB-737856] | 0% | 0% | 0% | 0% | 1% | 54% | 4% | 0% | 0% | 0% | –
Nc1cccc(-c2ccc3c(N)n[nH]c3c2)n1 [GSK2192730] | 1% | 0% | 0% | 18% | 0% | 13% | 3% | 0% | 0% | 0% | –
COc1ccc2cc(-c3nc(-c4ccccc4C(C)C)[nH]c3-c3ccncc3)ccc2c1 [SB-660566] | 0% | 0% | 0% | 0% | 17% | 32% | 80% | 42% | 69% | 97% | –
Cc1ccc(NC(=O)Nc2ccccc2F)cc1-c1ccc(C(=O)Nc2ccncc2)cc1 [GSK1398477] | 0% | 0% | 0% | 13% | 24% | 2% | 0% | 13% | 35% | 0% | –
Cc1ccccc1-c1cc(-c2c[nH]nc2-c2ccccn2)ccn1 [GW680061] | 0% | 0% | 0% | 0% | 15% | 24% | – | 0% | 6% | 0% | 5%
Cc1c(Cn2c(C)c(C)n3c(=O)cc(N4CCOCC4)nc23)cccc1C(F)(F)F [GSK2328680] | 0% | 0% | 0% | 9% | 5% | 22% | 9% | 0% | 54% | 0% | –
CC(=O)c1c(C)c2cnc(Nc3ccc(N4CCNCC4)cn3)nc2n(C2CCCC2)c1=O | 0% | 0% | 0% | 4% | 0% | 12% | 3% | 0% | 0% | 0% | –
COC(=O)c1cccc(NC(=O)NC2CCN(c3ccnc(Nc4ccc(OC)cc4)n3)C2)c1 (stereo not shown) [GSK1379746] | 0% | 0% | 0% | 0% | 14% | 13% | 41% | 0% | 0% | 0% | –
O=C1NC(=O)C(c2ccc(Cl)cc2)=C1Nc1cccc(Cl)c1 [SB-317651] | 15% | 2% | 15% | 15% | 0% | 22% | 0% | 8% | 0% | 6% | –
Cn1cncc1-c1cc2c(Nc3ccc(OCc4ccccc4)cc3)ncnc2cn1 [GW281179] | 0% | 0% | 0% | 0% | 0% | 35% | 0% | 0% | 0% | 0% | –
Cc1ccc(NC(=O)c2ccc(Cl)cc2)cc1-c1ccc(C(=O)Nc2ccncc2)cc1 [GSK1398467] | 0% | 0% | 0% | 7% | 12% | 14% | 1% | 0% | 0% | 0% | –
